# Compound activity deposited in PubChem by National Center for Advancing Translational Sciences (NCATS).
# A selection: hits, their analogues and other compounds. The true share with any hit is near 1.5%.
# PINK1 modulator – changes PINK1 expression; PINK1 immunofluorescence, high-content cytometry, 24 h; Potency, µM (doses to about 76.6 µM), hits mostly activators; actives 0.2% (n = 410,000); AID 624263; active = well fitted activation curve with a large enough effect; inconclusive = small, poorly fitted or top-dose-only effect; cell line not stated here; note: nearly all actives have a fitted effect of over 65% in size
#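 Stable cell line treated 24 h with compounds at 5 concentrations (CCCP controls), then fixed and immunostained for PINK1 plus nuclear and cell stains; PINK1 immunofluorescence quantified by laser-scanning microplate cytometry.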
# BRCA1 expr up – BRCA1 expression activation | MCF7-BRCA1-FFLuc reporter, luminescence, 48 h; response scale: scaled: vehicle 0%, 10 µM genistein 100% | Potency, µM (highest dose often 46.1 µM), most hits filed as activators | actives 1.1% (n = 380,000) | AID 624202; note: nearly all actives have a fitted effect of over 80% in size
#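 First, MCF7-BRCA1-FFLuc cells (2000/well) attach for 2 h; next, compounds are pin-added and incubated 48 h at 37 °C; finally, luciferase reagent is added and luminescence read after 15 min.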
# Akt phos inh – Akt phosphorylation inhibition. actives 0.32% (n = 360,000). AID 651550. Neuro2A IGF-stimulated pAkt S473 HTRF, 20 min; active compounds read low. activity change, % for hits at 50 µM; in the data active = activity change below about -80%; inconclusive = mostly about -51% to -80%
#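 Single-point screen (50 µM final compound) in Neuro2A cells stimulated 20 min with 6 nM IGF at 37 deg C. After lysis, Ser473-phosphorylated Akt read by HTRF (ex 330 nm, em 615/665 nm) as the 665/615 ratio.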
# TCR activator – T cell receptor activation. 330,000 tested, under 10 active. primary human leukocytes, anti-CD3, IL-2 HTRF, 48 h. Potency, µM (series often up to 9.22 µM), most hits filed as activators
#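 Readout: HTRF IL-2, Eu-cryptate/d2 antibody pair, 320nm excitation, 665nm emission. Stimulus: a-CD3 beads, no co-stimulation. Cells: primary human leukocytes. Exposure: 48 hr with compound.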
# Hits are given with their value; . = inactive; ? = inconclusive; / = not tested or not shown. Unless noted, calls come from the whole dose curve; as a rule, active = well fitted curve in the direction sought with a large enough effect; inconclusive = small, poorly fitted or top-dose-only effect, or another doubt; inactive = no such curve, though single readings can be large; an effect the other way counts as inactive or inconclusive.
SMILES,PINK1 modulator,BRCA1 expr up,Akt phos inh,TCR activator
COc1cccc(Nc2ncc3nc(CCc4ccccc4)c(=O)n(Cc4cccs4)c3n2)c1,28µM,/,/,/
COc1ccc(C2CC2/C(=N/O)c2ccccn2)cc1 (centres undefined),.,.,.,.
COc1cccc(NC(=O)C(=S)NC2CCCCC2)c1,.,?,.,.
COc1ccc(Nc2nnc(SCC(=O)N(CC(C)C)C3CCS(=O)(=O)C3)s2)cc1 (centres undefined),.,7.1µM,.,/
O=C(NC1CCCC1)c1sc(=S)n2c1[nH]c(=O)c1ccccc12,31.6µM,.,.,.
Cc1ccc2c(c1)CN(CCNC(=O)C(C)Oc1ccccc1)CC(C)O2 (centres undefined),.,/,/,/
CC(=O)N1N=C(c2ccc(C)cc2)OC1c1ccc(Br)cc1 (centres undefined),.,13µM,.,.
CCC(=O)Nc1cccc(-c2cn3ccsc3n2)c1,.,.,-104.7%,.
O=[N+]([O-])c1ccc(O)c(/C=N\N=C2c3ccccc3-c3ccccc32)c1,10µM,.,.,.
Cc1ccc(S(=O)(=O)N2CCN(C(=O)CN3CCCCC3)C2)cc1,.,.,-101%,.
c1ccc2[nH]c(SCc3cn4cccnc4n3)nc2c1,.,.,.,.
CCn1c(-c2cccnc2)nc2cc(NC(=O)COC)cc(C(=O)N3CCc4ccccc4C3)c21,.,/,/,/
CCNc1ncc2nc(-c3ccccc3)c(=O)n(Cc3ccc(F)cc3)c2n1,.,/,/,/
COCCN1CCN(C(=O)c2cc(COc3cc(C)ccc3C)on2)CC1,.,?,/,.
O=C(c1cccnc1)C1CCCN(Cc2ccc3c(c2)CN(C(=O)c2cnccn2)CCO3)C1 (centres undefined),.,/,/,/
COc1cccc(-c2noc(-c3ccoc3C)n2)c1,.,.,.,.
OCCN1CCN(Cc2ccc3c(c2)CN(Cc2cc4ccccc4o2)CCO3)CC1,.,/,/,/
CCOC(=O)c1ccc(NC(=O)Cn2nnc3ccccc32)cc1,.,3.98µM,.,.
COc1cc2nc(N3CCN(C)CC3)nc(NC3CCN(C)CC3)c2cc1OC,.,.,/,/
Cc1ccc(OCc2nnc(SCC(=O)Nc3ccc4c(c3)OCCO4)n2Cc2ccco2)cc1,.,.,-104%,.
Cc1cnc(C)c(-c2ccc(F)c3c2OC(CNC(=O)/C=C/c2cccs2)C3)n1 (centres undefined),.,/,/,/
COc1ccc(N=Cc2sc(O)c3ccccc23)cc1,.,?,.,.
O=C(CCn1c(=O)c2cccn2c2ccc(F)cc21)NCc1ccccc1F,.,/,/,/
CN(C)/C=C(\C#N)C(=O)c1cccc(Oc2ccc(Br)cc2)c1,.,.,-112%,.
COC(=O)c1ccccc1NC(=O)c1ccc2nccnc2c1,.,.,.,.
SMILES,PINK1 modulator,BRCA1 expr up,Akt phos inh,TCR activator
COC(=O)c1sc(NC(=O)COc2ccccc2)nc1C,.,7.94µM,.,.
CSc1ccc(-c2nnn(Cc3ccccn3)n2)cc1,.,8.9µM,.,.
CCOc1ccccc1NC(=O)C1=C(C)Nc2ncnn2C1c1sccc1C (centres undefined),.,.,/,/
CCN1C(=O)[C@H]2[C@H]3[C@H](O)[C@H](O)CC(=O)[C@@H]3CC[C@H]2C1=O,.,.,/,/
Cc1[nH]c2ccccc2c1C(=O)C(=O)Nc1ccc2c(c1)OCO2,.,2.51µM,.,.
CCCNC(=O)Cn1c(=O)cc(C)c2c(C)nn(-c3cccc(F)c3)c21,.,.,/,/
CCOC(=O)c1sc(-c2ccccc2)cc1N,.,13µM,.,.
COc1ccc2nc(NC(=O)c3cc(C)oc3C)sc2c1,.,5µM,.,.
CCOC(=O)c1nn(-c2ccc3ccccc3c2)cc1O,.,2.8µM,.,.
COc1ccccc1OCc1ccc(C(=O)N2CCN3CCCC3C2)cc1 (centres undefined),.,.,-105%,.
Cc1ccc(C)c(OCc2cc(C(=O)N3CCC(N4CCCC(O)C4)CC3)no2)c1 (centres undefined),.,.,.,.
Cc1oc2cc3oc(=O)c(CCC(=O)NC4CC4)c(C)c3cc2c1C,.,6.3µM,.,.
CCN(CC)CCCNC(=O)CCC(=O)Nc1ccc2nc(N3CCC(C)CC3)cc(C)c2c1,.,.,.,.
O=C(Nc1ccccc1Cl)c1ccc2nccnc2c1,.,5µM,.,.
COc1ccc(CN2CCCCCC2)cc1OC,.,.,.,.
CSCc1ccc(C(=O)Nc2ccc(C(N)=O)cc2)cc1,.,5.6µM,.,.
COc1ccccc1C1CN(CC(=O)N[C@H]2CCCCNC2=O)Cc2ccccc2O1 (some centres undefined),.,/,/,/
CCCNS(=O)(=O)c1ccc(OCC(=O)NCc2ccc3c(c2)OCO3)cc1,.,.,-102.0%,.
O=C1c2ccccc2C(=O)C1c1ccncc1,.,.,.,.
CCOC(=O)c1cc(-c2ccccc2)sc1N,.,?,.,.
Cc1ccc2[nH]c(SCC(=O)N3CCOCC3)nc2c1C,.,8.9µM,.,.
NS(=O)(=O)c1ccc(-c2ccc(/C=N/NC(=O)c3ccc([N+](=O)[O-])cc3)o2)cc1,39.8µM,.,.,.
CN(C(=O)c1ccco1)c1nc(-c2ccc(Cl)cc2)cs1,.,10µM,.,.
O=C(Nc1ccc(Cl)cc1)Nc1nnc(CSCc2ccc(Cl)cc2)s1,11.2µM,.,.,.
O=C(Nc1ccc(OCC(F)(F)C(F)F)c(C(F)(F)F)c1)c1ccccc1,.,.,.,.
SMILES,PINK1 modulator,BRCA1 expr up,Akt phos inh,TCR activator
Cc1ccc(SCc2ccc(C(=O)N3CCCC3)cc2)cc1,.,11µM,.,.
CCN(CC)/[N+]([O-])=N/Oc1ccc([N+](=O)[O-])cc1[N+](=O)[O-],.,.,/,/
Cc1ccc(-n2cc3c(-c4cccc(Br)c4)nnc(C)c3n2)cc1,?,.,-102%,.
COc1ccc2cc(C#N)c(SCC(=O)N3CCCC3)nc2c1,.,11.2µM,.,.
O=C(Cc1n[nH]c(=O)c2ccccc12)Nc1ccc(-c2nnc3n2CCCCC3)cc1,.,.,-109.7%,.
O=C(Cc1c(F)cccc1Cl)Nc1nc2ccccc2s1,.,8.9µM,.,.
CC1(C)Cc2nc3sc4c(=O)n(CC(=O)NCc5ccco5)cnc4c3cc2CO1,11µM,.,.,/
COc1cc(/C=N/Nc2nncc3ccccc23)cc(OC)c1OC,.,7.1µM,.,.
CCCCCCc1cc2cc(S(=O)(=O)c3ccc(F)cc3)c(=O)oc2cc1O,40µM,.,.,.
C=CCN1N=C(/C=C/c2ccc(C)cc2)CCC1=O,.,11µM,.,.
N#CC(C(=O)NCc1ccccc1)c1nc2ccccc2nc1N1CCCC1 (centres undefined),?,.,-84.5%,.
Fc1ccc(F)c(C2=NNC(=Nc3ccccc3F)SC2)c1,35µM,.,.,.
Cn1c(-c2ccncc2)nc2cc(C(=O)N[C@H]3CCCCNC3=O)cc(NC(=O)C3CCC3)c21,.,/,/,/
CCOc1ccc(CNC(=O)CCn2c(=O)oc3ccccc32)cc1OC,.,.,-105%,.
